Rows were chosen to be rich in hits. Some 10% of all compounds tested hit in one or more screens of this group.
SW480 rerep – A quantitative high throughput screen for small molecules that induce DNA re-replication in SW480 colon adenocarcinoma cells; 340,000 tested, 1.8% active; Potency, µM (titrated, usually from 46.1 µM), for inactives: at the top dose re-replication activation, actives largely listed as activators; AID 624297, 2012; SW480 DNA re-replication, Hoechst DNA content imaging, 48 h; further: % of control where 0% means no effect; nearly all actives have a fitted effect of over 55% in size
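Per well, 250 cells were exposed to pinned compound for 48 hr. Nuclear DNA was visualised with Hoechst (40 min, 37 C) and total object intensity recorded by fluorescence scanning.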
ELG1 DNA repair – qHTS screen for small molecules that inhibit ELG1-dependent DNA repair in human embryonic kidney (HEK293T) cells expressing luciferase-tagged ELG1; HEK293T ELG1-luciferase reporter, luminescence, 16 h; DNA damage induced by 5-fluorouridine; Potency, µM (top dose mostly 46.1 µM), for inactives: at the top dose activity change, negative = inhibition, hits mostly inhibitors; 330,000 tested, 2.3% active; further: on the % scale 0 is the no-effect control and ±100 the full control effect; nearly all actives have a fitted effect of over 55% in size
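Quantitative HTS, concentration-response format. 2,000 cells/well co-treated with 5-fluorouridine and compound, 16 hr in 5% CO2 at 37 °C; ONE-Glo luminescence read after 30 min.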
Gal4-VP16 FLuc – VP16 counterscreen qHTS for inhibitors of ROR gamma transcriptional activity. Drosophila S2 Gal4-VP16 UAS-luciferase, luminescence, 20 h. Potency, µM (highest dose often 53.6 µM), for the others: top-dose activity, negative = inhibition, most hits filed as inhibitors. 310,000 tested, 3.5% active;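 further: Gal4-VP16 expression switched on by copper sulfate through the metallothionein promoter; on the % scale 0 is the no-effect control and ±100 the full control effect; nearly all actives have a fitted effect of over 50% in size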
MCF10A rereplic – A quantitative high throughput screen for small molecules that induce DNA re-replication in MCF 10a normal breast cells. 350,000 tested, 2.9% active. Potency, µM (top dose mostly 46.1 µM), inactives show at the highest dose activity, positive = re-replication, actives largely listed as activators. MCF 10A DNA re-replication, Hoechst nuclear intensity, 48 h. AID 624296, 2012; further: % of control where 0% means no effect; nearly all actives have a fitted effect of over 50% in size
RORgamma inh – qHTS for inhibitors of ROR gamma transcriptional activity; Nuclear receptor ROR-gamma (Mus musculus), P51450; Potency, µM (doses to about 53.6 µM), for the others: at the highest dose activity change, negative = inhibition, hits mostly inhibitors; 310,000 tested, 5.4% active; Drosophila S2 Gal4-RORgamma UAS-luciferase reporter, 20 h; further: on the % scale 0 is the no-effect control and ±100 the full control effect; nearly all actives have a fitted effect of over 60% in size
Target sequence (P51450 whole entry, looked up, the tested form may be a part): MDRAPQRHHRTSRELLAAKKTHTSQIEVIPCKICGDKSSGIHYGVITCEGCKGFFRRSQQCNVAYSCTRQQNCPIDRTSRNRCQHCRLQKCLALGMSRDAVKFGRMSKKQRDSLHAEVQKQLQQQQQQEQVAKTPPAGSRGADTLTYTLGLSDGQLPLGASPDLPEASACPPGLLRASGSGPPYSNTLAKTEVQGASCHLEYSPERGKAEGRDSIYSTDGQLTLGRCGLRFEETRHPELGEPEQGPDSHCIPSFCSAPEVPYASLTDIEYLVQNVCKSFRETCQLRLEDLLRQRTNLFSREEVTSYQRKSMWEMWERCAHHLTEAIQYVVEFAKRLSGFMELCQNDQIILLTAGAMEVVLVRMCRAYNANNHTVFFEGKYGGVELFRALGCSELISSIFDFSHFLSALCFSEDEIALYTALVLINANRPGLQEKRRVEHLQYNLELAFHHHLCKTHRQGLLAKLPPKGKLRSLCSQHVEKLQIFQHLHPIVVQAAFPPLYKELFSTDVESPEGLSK
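Schneider cells (Drosophila), stable Gal4 DBD–ROR gamma + UAS-luc; 1 hr cmpd preincubation; Cu2+ induction 700 uM final; 20 hr ambient; luminescence.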
Numbers without * were called inactive; u = inconclusive; x = no result shown; [ ] = another dose, or the depositor's remark. The call rests on the fitted dose curve; in most records, active means well fitted curve in the direction sought with a large enough effect; inconclusive means small, poorly fitted or top-dose-only effect, or another doubt; inactive means no such curve, though single readings can be large; an effect the other way counts as inactive or inconclusive. Potency means the concentration at half of the fitted maximal effect.

SMILES	SW480 rerep	ELG1 DNA repair	Gal4-VP16 FLuc	MCF10A rereplic	RORgamma inh
C=CCn1c(COc2ccccc2)nnc1SC(C)C(=O)N/N=C/c1cc(Cl)ccc1O (stereo unspecified)	u	-8%	u	u	13µM*
CC1CC2(CCCC2)Nc2ccc(F)cc21 (stereo unspecified)	-12%	-2%	-10%	-12%	0%
O=C(C1=C[C@H](C2CCCCC2)C[C@H](OCc2ccc(CO)cc2)O1)N1CCN(Cc2ccccc2)CC1	2%	u	-18%	35%	35%
CCCCNC(=S)Nc1ccc(Oc2ccccc2)cc1	-4%	0%	5.6µM*	-1%	1.4µM*
Cc1c(C(=O)NC2CCOC2)oc2c(F)cccc12 (stereo unspecified)	0%	u	u	8%	-3%
Cc1ccc(-c2nc(NCCCO)c3ccccc3n2)cc1	3%	u	x	10%	x
O=C(c1ccc(F)cc1Cl)N1CCN(S(=O)(=O)c2cccs2)CC1	6%	0%	3%	u	-29%
Cn1c(=O)cc(SCC(=O)NCc2ccc(F)cc2)c2ccccc21	15%	3%	-6%	15µM*	10%
Cc1ccccc1C(=O)Nc1nnc(SCC(=O)NC2CC2)s1	-2%	u	-24%	0%	-32%
COc1ccc(NC(=S)N2CCN(C/C=C/c3ccccc3)CC2)cc1OC	1%[9.22 µM]	-27%	8%	9%	10µM*
C/C(=N/NC(N)=S)c1ccc(Br)s1	u	-2%	5µM*	0%	1.1µM*
O=C(CSc1ccccc1)NC1=NCCS1	-3%	-9%	4%	-2%	-8%
N=c1oc2cc(O)ccc2cc1C(=O)Nc1ccccn1	x	8%	0%	x	35%
Cn1c(=O)n(C)c2cc(NS(=O)(=O)c3ccc4c(c3)CCCC4)ccc21	18%	61%	u	23µM*	u
O=C(COC(=O)CNC(=O)c1ccc(Cl)c([N+](=O)[O-])c1)NC(=O)CN1CCCC1=O	-8%	1%	x	0%	x
COc1ccc(N/C=C/C(=O)c2cc(OC)c(OC)c(OC)c2)cc1	5.8µM*	u	17%	5.2µM*	22%
COc1ccc(C(=O)N/N=C/c2cc3ccccc3[nH]c2=S)cc1	9%	u	8.9µM*	u	8.9µM*
COc1cccc(/C=N/Nc2nc3ccccc3n3cnnc23)c1O	u	8.2µM*	u	u	u
CN(C)c1cccc(N(C)C)c1CNC(=O)NC(=O)c1c(F)cccc1F	7%	-22%	-9%	1%	21%
CCN(CC)S(=O)(=O)c1ccc(NC(=O)c2cc(=O)[nH]c3ccccc23)cc1	-4%[1.84 µM]	u	-6%	0%	16%
Cc1nc(NC(=S)NC(=O)c2ccccc2)sc1C	1%	u	u	1%	1.3µM*
CCOc1cc(-c2cc(-c3ccccc3)nc(N)c2C#N)ccc1O	u	u	-7%	u	-8%
CCOC(=O)c1cc(C#N)c(SC(C)C(=O)NC2CCCCC2)nc1C (stereo unspecified)	-3%	12%	x	1%	x
CC(=O)Nc1ccc(SCC(=O)Nc2oc(C)c3c(C)n[nH]c(=O)c23)cc1	-1%	0%	x	2%	x
COc1ccc(CN2CCN(c3cccc(C)c3C)CC2)cc1OC	-13%	u	-2%	-1%	-21%
SMILES	SW480 rerep	ELG1 DNA repair	Gal4-VP16 FLuc	MCF10A rereplic	RORgamma inh
COc1cnc(-c2ccccn2)nc1Sc1c(Cl)cccc1Cl	15µM*	u	10µM*	u	3.2µM*
COc1cccc(CC(=O)Nc2ccc3nc(C)sc3c2)c1	9.2µM*	u	26%	-9%	37%
NC(=S)NN=C1c2ccccc2-c2ccccc21	-19%	u	4µM*	-1%	1.3µM*
COc1cc(C)c(Br)cc1S(=O)(=O)NCCCN1CCOCC1	-19%	14%	0%	1%	6%
COc1ccc(C2(O)CC3CCC(C2)N3c2cc(C)nc(-c3ccccc3)n2)cc1 (stereo unspecified)	3%	18µM*	-13%	-1%	30%
Cc1c(C(=O)N2c3ccccc3CC2C)oc2ccccc12 (stereo unspecified)	u	u	8%	26%	4%
COc1ccc2oc(=O)c(C(=O)N3c4ccccc4CC3C)cc2c1 (stereo unspecified)	-7%	u	7%	0%	-12%
CNC(=S)NCCc1cc2c(OC)ccc(OC)c2[nH]c1=O	-98%	u	-13%	0%	u
CCn1c(/C(C#N)=N/O)nc2ccccc21	-2%	-2%	u	6%	8.9µM*
COc1c(F)c(F)c(C(=O)O)c(Nc2ccc(C)cc2C)c1F	-13%	-3%	22%	17%	1%
Cc1cc2ccccc2n1CCNC(=O)c1cccs1	-2%	u	14µM*	0%	13µM*
COC(=O)N1C(=O)[C@@](c2ccccc2)(C2CCCCC2)N1C(=O)OC	-15%[9.22 µM]	0%	-8%	15µM*	7.9µM*
CC1Cc2ccccc2N1C(=S)Nc1cccc(S(=O)(=O)N(C)C)c1 (stereo unspecified)	u	-6%	3%	u	u
Cc1nc(N2CCC(C)CC2)c2c(C)c(C(=O)Nc3cccc(C(F)(F)F)c3)sc2n1	u	-16%	-4%	21µM*	2%
Cc1nc(-c2ccccc2)cc(=O)[nH]1	1%	1%	1%	8%	-2%
CC(C)Cn1c(N)c(C(=O)COC(=O)c2ccc(Cl)cc2)c(=O)n(C)c1=O	1%	18µM*	-24%	-30%	-18%
CCC(CO)Oc1cc(NCc2ccc(Cl)cc2)c2ncn(C(C)C)c2c1 (stereo unspecified)	u	-21%	x	-66%	x
O=C(N/N=C/c1c(O)n(-c2ccccc2Cl)c(=O)c2ccccc12)c1cccnc1	16µM*	-15%	-7%	u	13µM*
CN(Cc1nc2ccccc2n1C)c1ccccc1	0%	0%	u	0%	11µM*
O=C(N/N=C/c1ccccn1)c1cc([N+](=O)[O-])cc([N+](=O)[O-])c1	u	7%	4.5µM*	13%	3.5µM*
COc1ccccc1-c1cc(C(F)(F)F)nc(S(C)(=O)=O)n1	u	u	7.1µM*	4.1µM*	4µM*
S=c1[nH]c2ccccc2o1	7%	14%	-18%[10 µM]	-3%	28µM*
CC(C)N1CCc2c(sc(NC(=O)c3ccc(C(=O)c4ccccc4)cc3)c2C(N)=O)C1	u	u	-20%	16µM*	-13%
CCS(=O)(=O)N1CCC(c2nc(-c3ccc(C(F)(F)F)cc3)no2)CC1	-3%	6.3µM*	u	-6%	u

Screening results from PubChem.
